From PubChem BioAssay
Sampled rows, rich in hits. Any-hit rate of the full collection: about 2.3%.
M1 PAM parental – counter-screen for M1 PAMs: effect in parental CHO-K1 cells; ATP EC20, Fluo-8 calcium fluorescence; 0% at ATP EC20, 100% at ATP max; activation, % at 3 µM; 360,000 compounds, 0.02% hits; AID 602247;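 active = activation above the run cutoff, the mean activation of all test compounds plus 3 SD, cut at about 40% in these data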;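 note: peak over basal fluorescence ratio in a 140 s read after ATP addition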
CHO-K1 Ca ag – nonselective activator or artifact in parental CHO-K1 cells. activation, % at 3 µM. AID 602248. Fluo-8 calcium fluorescence; scaled to maximal ATP response, vehicle zero. 360,000 compounds, 0.48% hits; in the data active = activation above about 15%;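 note: untransfected CHO-K1 host cells lacking M1 receptor as counterscreen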
CHO-K1 Ca antag – counter-screen for M1 antagonists: effect in parental CHO-K1 cells | ATP-induced calcium, Fluo-8 fluorescence | inhibition, % at 3 µM | 360,000 compounds, 0.6% hits;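 active = inhibition above a per-plate cutoff, the plate's mean sample inhibition plus 3 SD, cut at about 24% in these data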;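 note: 0% = DMSO plus EC80 ATP and 100% = DMSO alone without ATP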
M1 PAM – potentiates human M1 receptor response to acetylcholine; CHO-K1 hM1, Fluo-8 calcium fluorescence, ACh EC20; 0% = ACh EC20, 100% = maximal ACh; activation, % at 3 µM; P11229; 360,000 compounds, 0.088% hits; in the data active = activation above about 19%, passing the limit was not always enough
Target sequence (P11229 whole entry, looked up): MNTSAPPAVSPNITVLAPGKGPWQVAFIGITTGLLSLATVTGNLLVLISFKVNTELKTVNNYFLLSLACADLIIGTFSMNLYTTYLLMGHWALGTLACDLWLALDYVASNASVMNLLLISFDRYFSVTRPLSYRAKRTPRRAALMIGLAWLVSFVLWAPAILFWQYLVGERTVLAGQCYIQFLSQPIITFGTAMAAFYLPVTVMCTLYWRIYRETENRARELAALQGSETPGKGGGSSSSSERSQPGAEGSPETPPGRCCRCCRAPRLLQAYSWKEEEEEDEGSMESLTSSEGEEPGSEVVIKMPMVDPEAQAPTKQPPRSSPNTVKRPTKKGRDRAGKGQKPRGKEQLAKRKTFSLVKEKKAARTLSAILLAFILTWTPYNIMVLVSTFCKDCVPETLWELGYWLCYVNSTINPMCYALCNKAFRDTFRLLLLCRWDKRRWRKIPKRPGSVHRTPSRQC
CHRM1 agonist – human M1 muscarinic receptor agonism; P11229; CHO-K1 hM1, Fluo-8 calcium fluorescence, agonist mode; 0% DMSO, 100% acetylcholine EC100; activation, % at 3 µM; 360,000 compounds, 0.33% hits;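 active = activation above the run's mean compound activation plus 3 SD, cut at about 16% in these data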;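 note: peak over basal fluorescence ratio within a 140 s kinetic read after compound addition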
CHRM1 antagonist – blocks human M1 muscarinic receptor | AID 588852 | P11229 | CHO-K1 hM1, Fluo-8 calcium fluorescence, ACh EC80 antagonist | inhibition, % at 3 µM | 360,000 compounds, 1.3% hits;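 active = percent inhibition above its own plate's cutoff, namely the mean of that plate's compound wells plus 3 SD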;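 note: peak over basal fluorescence ratio during 140 s after agonist addition; 0% = ACh EC80 plus DMSO and 100% = DMSO alone without agonist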
The depositor's hits bear a star; . = not tested or not shown; ! = not confirmed by another sample.

SMILES | M1 PAM parental | CHO-K1 Ca ag | CHO-K1 Ca antag | M1 PAM | CHRM1 agonist | CHRM1 antagonist
COc1ccc(CNC(=O)CN2CCN(C(c3ccccc3)c3ccccc3)CC2)cc1 | -5.2 | 0.5 | -4.8 | -19.4 | -6.3 | 34.4*
O=C(Nc1ccc(Oc2ccccc2)cc1)c1csc([C@H]2C[C@H](O)[C@@H](CO)O2)n1 | -5.2 | 13.5 | 0.8 | -16.5 | 3.2 | 31.6*
C=CC[n+]1ccc(/C=C2\C=Cc3cc(C)ccc3N2CC)c2ccccc21 | -22.3 | 7.5 | 48.8* | -12.6 | -2.8 | 43.6*
CCN(CC)c1ccc(/C=C(/C#N)c2nc3ccccc3[nH]2)c(OC(C)C)c1 | -0.2 | 12.8 | 8.7 | -40.6 | 55.2* | 63.7*
Fc1ccc2c(c1)Sc1ccc(Cl)cc1CC2N1CCN(CCC2OCCO2)CC1 (stereo unspecified) | 15.0 | 1.4 | -11.4 | -26.0 | -7.1 | 75.3*
COc1ccccc1NC(=O)CN1CCCCCC1 | -1.3 | -0.4 | 7.4 | 5.5 | -10.1 | -7.2
COc1ccc(OCC(=O)NC(=S)Nc2ccc3c4c(cccc24)CC3)cc1 | 13.7 | 22.4* | 12.9 | -0.9 | -0.8 | 8.2
CN(C)CC/C=C1\c2cc(Cl)ccc2Sc2cc(F)c(F)cc21 | 14.7 | 2.5 | -2.4 | -26.6 | -4.5 | 99.8*
COc1ccccc1/C=C/C(=O)NC(=S)NCC1CCCO1 (stereo unspecified) | 3.9 | 4.9 | 2.0 | -12.4 | -2.7 | 35.5*
C=C1C2=C(C(=O)N1OC)[C@@H](O)[C@@](C)(O)[C@@H](CCCCC)O2 | 17.0 | -0.2 | -8.6 | 5.9 | -5.2 | -17.1
Cc1cc(C)nc(-n2nc(C)cc2NC(=O)CN2CCCC2)n1 | 17.8 | 0.6 | -5.2 | 3.0 | -5.3 | -3.9
CCC(C)(C#CCN1CCCCC1)OC(C)=O (stereo unspecified) | 4.3 | 0.3 | 0.8 | -22.7 | -13.2 | 21.6
C/C(=N\OC(=O)c1c(-c2ccccc2Cl)noc1C)c1nccs1 | 10.0 | -0.3 | -9.0 | -18.1 | -4.4 | 33.9
O=C1[C@H]2[C@@H]3CCN1CCC[C@@H]2C=C[C@@H]3c1ccc(Br)cc1 | -13.5 | 4.2 | -0.2 | . | . | .
O=C(Nc1ccc(Cl)c(Cl)c1)OCc1cccnc1 | -0.7 | 7.6 | 26.8* | -8.2 | -0.4 | 32.6*
CC1(C(=O)NCc2cccc3ccccc23)CCN1Cc1ccc2ccccc2c1 (stereo unspecified) | -4.9 | 0.5 | -2.6 | -16.9 | -7.9 | 18.3
CCN(CC1CCCN(CCc2cccc(F)c2)C1)C(=O)c1ccc(CSC)o1 (stereo unspecified) | 0.3 | 0.5 | 2.4 | -24.0 | -6.8 | 60.8*
CN(Cc1ccccc1)C(=O)[C@@H]1CCCN1C(=O)[C@@H]1CCCN1C(=O)c1cccc(Cl)c1 | 0.7 | -0.2 | -15.6 | . | . | .
O=C(Nc1ccc(Oc2ccccc2)cc1)c1csc([C@@H]2O[C@H](CO)[C@@H](O)[C@H]2O)n1 | 4.4 | 5.8 | 2.0 | -13.8 | 1.4 | 34.0*
CCCNCc1cc(Br)ccc1OCC(=O)NCCc1ccccc1 | 18.0 | 3.3 | -4.5 | -0.5 | -9.4 | -12.7
Cc1ccc(-c2cc(C(=O)N/N=C/c3c(C)nn(C)c3C)c3ccccc3n2)c(C)c1 | -5.5 | -0.2 | 24.5* | 6.6 | 1.5 | -9.6
CC1CCN(C(=O)N2c3ccccc3Sc3ccccc32)CC1 | 4.7 | 0.1 | -7.6 | -6.5 | -6.5 | -10.0
O=c1[nH]ncc(N2CCN(Cc3ccccc3)CC2)c1Cl | -17.8 | -0.2 | 25.8* | -11.6 | -13.9 | 14.1
CCCCCCCCc1nc(=S)[nH][nH]1 | -6.4 | 0.0 | 25.5* | 10.9 | -3.9 | -12.3
CCc1nc2c(OCc3ccccc3C)cccn2c1N(C)C(=O)C1CC1 | 18.2 | 0.9 | -13.4 | -0.9 | -9.1 | -3.9
CC1=C(C(=O)N(C(C)C)C(C)C)CC(CC(=O)NCc2cccc3ccccc23)C(=O)N1CCC1=CCCCC1 (stereo unspecified) | 10.8 | 0.2 | 13.3 | -5.2 | -5.0 | 14.8
COc1ccc(CCN2CC(O)=C(c3nc(C)cs3)C2=N)cc1OC | -5.2 | 0.5 | 14.9 | 1.8 | -3.8 | 2.6
